# Results published in PubChem BioAssay (NCATS).
# Inconclusive results are not listed. Calls of active or inactive are those of the source. Unless noted, the call rests on the fitted dose curve; in most records, active means well fitted curve in the direction sought with a large enough effect; inconclusive means small, poorly fitted or top-dose-only effect, or another doubt; inactive means no such curve, though single readings can be large; an effect the other way counts as inactive or inconclusive. *1 amine or outer side, *2 acyl side, *3 side chain or, on linkers, in order; H or OH if unused. Where a SMILES comes first, the peptide text is derived from it. Non-standard residues stand in square brackets, D forms with d. Residues, ends and D or L forms follow the SMILES beside them. Bridges are numbered along the chain shown (N, C = ends). Roman numbers before positions name the chains, in order. [ ]: non-standard residue; d: D form. ξ: configuration not given here. Actinocin(9to1) = Cc1c2oc3c(C)ccc(C(=O)[*:1])c3nc-2c(C(=O)[*:2])c(N)c1=O; Orn = NCCC[C@H](N)C(=O)O; ξNMeV = CNC(C(=O)O)C(C)C; ξV = CC(C)C(N)C(=O)O; Sar = CNCC(=O)O
# What was measured:
# [1] = qHTS Assay for Identifying Gametocytocidal Compounds (AID 743244); further: potency means the concentration at half of the fitted maximal effect;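 on max response: on the % scale 0 is the no-effect control and ±100 the full control effect; actives lower the fluorescent signal which means gametocytes are killed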; conditions: P. falciparum 3D7 stage III-V gametocytes, alamarBlue, 72 h; max response: stronger effect = lower value
# Summary of the method: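 A resazurin-based viability read-out was applied to mature P. falciparum gametocytes: 72 h compound treatment, then 24 h dye incubation, with falling fluorescence signalling gametocytocidal effect.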
# [2] = qHTS assay to identify small molecule inhibitors of chordoma cells - UCH-2 (AID 1259356); further: potency means the concentration at half of the fitted maximal effect
# [3] = P-glycoprotein substrates identified in KB-3-1 adenocarcinoma cell line, qHTS therapeutic library screen (AID 1346986); further: nearly all actives have a fitted effect of over 60% in size
# Summary of the method: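 Resistance attributable to P-gp was assessed by comparing AC50 in KB-8-5-11 with parental KB-3-1 and by tariquidar reversal. Cells were exposed 72 h and viability read by CellTiter-Glo.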
# [4] = qHTS profiling for inhibitors of Plasmodium falciparum (HB3) proliferation (AID 743324); conditions: Plasmodium falciparum HB3 blood-stage proliferation; at 28.7 µM (top of the series) unless noted;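 further: 100% = DMSO vehicle wells and 0% = artemisinin-treated control wells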
# Summary of the method: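 P. falciparum HB3 grown in erythrocytes (0.3% parasitemia, 2.5% hematocrit final) with compound for 72 h at 37 C, 5% CO2. Parasite DNA detected by SYBR Green after saponin/triton lysis overnight; normalized to 0.29 uM artemisinin and DMSO.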
# [5] = Identifying Small Molecule Inhibitors of Pancreatic Cancer Stem Cells (Panc1, Spheroid) (AID 1259359);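 further: potency means the concentration at half of the fitted maximal effect; compound exposure lasted 48 h before reading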
# Summary of the method: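 Adherent (2D) versus sphere (3D) formats; spheres generated 14 d in SCM beforehand. Compound transferred by pin tool after 4 h, 48 h incubation, CellTiter-Glo endpoint.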
# [6] = Identifying Small Molecule Inhibitors of Pancreatic Cancer Stem Cells (SN12C, Spheroid) (AID 1259360); conditions: Potency: SN12C spheroid viability; further: potency means the concentration at half of the fitted maximal effect
# Summary of the method: (§1)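 Cytotoxicity read by CellTiter-Glo luminescence after 48 h compound exposure at 37C; percent activity scaled between DMSO-treated cells and cell-free wells. Spheroid formats used cells pre-formed 14 days in stem cell media on hydrogel.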
# [7] = Identifying Small Molecule Inhibitors of Pancreatic Cancer Stem Cells (Panc1, Adherent) (AID 1259362); conditions: Potency: viability; further: potency means the concentration at half of the fitted maximal effect
# Summary of the method: (§2)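 After a 4 h attachment period, compounds were pinned into wells and cultures held 48 h under standard incubator conditions. Viability was then measured as CellTiter-Glo luminescence following 10 min at room temperature.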
# [8] = Identifying Small Molecule Inhibitors of Pancreatic Cancer Stem Cells (A278, Adherent) (AID 1259361); further: nearly all actives have a fitted effect of over 35% in size
# Summary of the method: as §2
# [9] = Identifying Small Molecule Inhibitors of Pancreatic Cancer Stem Cells (A2780, Spheroid) (AID 1259357); conditions: Potency: A2780 spheroid viability;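 further: compound exposure lasted 48 h before the ATP luminescence read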; further: potency means the concentration at half of the fitted maximal effect
# Summary of the method: as §1
# [10] = qHTS profiling of the MIPE4 collection as inhibitors of Plasmodium falciparum (3D7) proliferation (AID 743344; call rule not given here;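 further: scaled between DMSO vehicle wells and 0.29 µM artemisinin as full inhibition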); conditions: P. falciparum 3D7 in erythrocytes, SYBR Green DNA fluorescence, 72 h; at 28.5 µM (top of the series) unless noted
# Summary of the method: (§3)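 Erythrocytes infected with P. falciparum (0.3% parasitemia, 2.5% hematocrit) incubated with compounds 72 h at 37 C, 5% CO2. Lysis with saponin/Triton buffer containing SYBR Green I, overnight at room temperature in the dark; DNA fluorescence (485/535 nm) normalised to 0.29 uM artemisinin and DMSO.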
# [11] = qHTS profiling of the MIPE4 collection as inhibitors of Plasmodium falciparum (DD2) proliferation (AID 743345; call rule not given here); conditions: P. falciparum Dd2 in erythrocytes, SYBR Green DNA, 72 h; at 28.5 µM (top of the series) unless noted
# Summary of the method: as §3
# [12] = qHTS profiling of the MIPE4 collection as inhibitors of Plasmodium falciparum (DD2) proliferation (Rep 2) (AID 743346; call rule not given here); conditions: P. falciparum Dd2 in erythrocytes, SYBR Green DNA, 72 h; at 28.5 µM (top of the series) unless noted
# Summary of the method: as §3
# [13] = qHTS profiling of the MIPE4 collection as inhibitors of Plasmodium falciparum (HB3) proliferation (AID 743347; call rule not given here;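 further: plate controls were DMSO vehicle wells for no effect and artemisinin wells for full effect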); conditions: P. falciparum HB3 in erythrocytes, SYBR Green DNA, 72 h; at 28.5 µM (top of the series) unless noted
# Summary of the method: as §3
compound,measurement,setting,value
CC(=O)O[C@]1(C(C)=O)CC[C@H]2[C@@H]3CCC4=CC(=O)CC[C@]4(C)[C@@]3(F)[C@@H](O)C[C@@]21C,max response,[1],11% (inactive)
same,Potency,[2],inactive
COC(=O)CC[C@@H](C)[C@H]1CC[C@H]2[C@@H]3CC(=O)[C@H]4C[C@H](OC(C)=O)CC[C@]4(C)[C@H]3CC[C@]12C,Potency,[3],inactive
"Cc1c2oc3c(C)ccc(C(=O)N[C@@H]4C(=O)NC(C(C)C)C(=O)N5CCC[C@H]5C(=O)N(C)CC(=O)N(C)C(C(C)C)C(=O)O[C@@H]4C)c3nc-2c(C(=O)N[C@@H]2C(=O)NC(C(C)C)C(=O)N3CCC[C@H]3C(=O)N(C)CC(=O)N(C)C(C(C)C)C(=O)O[C@@H]2C)c(N)c1=O (some centres not stated) (I: T[ξV]P[Sar][ξNMeV] / II: T[ξV]P[Sar][ξNMeV]; ester I:1-I:C, II:1-II:C; linker I:N-II:N via Actinocin(9to1))",Potency,[1],0.0132 µM (active)
same,"remaining proliferation (% of control), lower = more inhibition",[4],-2.59%
same,Potency,[5],0.0047 µM (active)
same,Potency,[6],0.0047 µM (active)
same,Potency,[7],0.0132 µM (active)
C=C1CC23CC1(O)CCC2C1=CC2OC(=O)C(C)(C2O)C1C3C(=O)O (configuration not stated),Potency,[3],inactive
C[C@@H]1O[C@@H](O[C@H]2[C@H](OC(=O)C34CCC(C)(C)CC3C3=CCC5C6(C)CC(O)C(O[C@@H]7O[C@H](CO)[C@@H](O)[C@H](O)[C@H]7O)C(C)(C(=O)O)C6CCC5(C)C3(CO)CC4)O[C@H](C)[C@H](O)[C@@H]2O)[C@H](O)[C@H](O)[C@H]1O[C@@H]1OC[C@@H](O)[C@H](O)[C@H]1O (some centres not stated),outcome,[3],inactive [at 9.29 µM]
CCOc1cc2ncc(C#N)c(Nc3ccc(OCc4ccccn4)c(Cl)c3)c2cc1NC(=O)/C=C/CN(C)C,Potency,[1],23.5 µM (active)
same,"remaining proliferation (% of control), lower = more inhibition",[4],-0.513%
same,Potency,[6],4.69 µM (active)
same,IC50 (viability decrease),[8],1.18 µM (active)
same,Potency,[7],2.64 µM (active)
COC(=O)C1=C(C)NC(C)=C(C(=O)OCCCN2CCC(c3ccccc3)(c3ccccc3)CC2)[C@H]1c1cccc([N+](=O)[O-])c1,Potency,[1],14.8 µM (active)
same,"remaining proliferation (% of control), lower = more inhibition",[4],-0.517%
same,Potency,[9],inactive
same,IC50 (viability decrease),[8],26.4 µM (active)
C/C=C(\C)C(=O)O[C@@H](C)[C@H]1CC[C@]2(O)C3CCC4C[C@@H](OC5CC(OC)C(OC6CC(OC)C(OC7CC(OC)C(OC8OC(C)C(OC9OC(CO)C(O)C(O)C9O)C(OC)C8O)C(C)O7)C(C)O6)C(C)O5)CC[C@]4(C)C3[C@H](O)[C@@H](O)[C@]12C (some centres not stated),outcome,[3],inactive [at 9.29 µM]
CC(C)c1nc(N(C)S(C)(=O)=O)nc(-c2ccc(F)cc2)c1/C=C/[C@@H](O)C[C@@H](O)CC(=O)O,Potency,[3],inactive
O=C(O[C@H]1[C@@H]2C[C@@H]3OC[C@@](O)([C@H]2[C@H](O[C@@H]2O[C@H](CO)[C@@H](O)[C@H](O)[C@H]2O)O3)[C@@H]1O)c1ccccc1,Potency,[3],inactive
CC1CCC2(C(=O)OC3OC(CO)C(O)C(O)C3O)CCC3(C(=O)O)C(=CCC4C5(C)CCC(OC6OC(C)C(O)C(O)C6O)C(C)(C)C5CCC43C)C2C1C (configuration not stated),Potency,[3],inactive
CNC1CCN(C(Cc2cccc(-c3ccncc3)c2)C(=O)c2sc3c(F)ccc(F)c3c2Cl)CC1 (configuration not stated),Potency,[1],9.35 µM (active)
same,"remaining proliferation (% of control), lower = more inhibition",[4],-0.323%
same,Potency,[9],inactive
O=c1ccn(C2OC(CO)C(O)C2O)c(=O)[nH]1 (configuration not stated),Potency,[3],inactive
C=C(C)[C@H]1C[C@@H](O)C(=C)CC[C@@H](O)C(=C)[C@@H](O)C1,Potency,[3],inactive
CC[C@@H](C(=O)O)C1CC[C@H](C)C([C@@H](C)[C@H](O)[C@H](C)C(=O)[C@H](CC)C2O[C@]3(C=C[C@@H](O)[C@]4(CC[C@@](C)(C5CC[C@](O)(CC)[C@H](C)O5)O4)O3)[C@H](C)C[C@@H]2C)O1 (some centres not stated),"remaining proliferation (% of control), lower = more inhibition",[4],-1.24%
same,Potency,[9],0.0332 µM (active)
same,Potency,[5],14.8 µM (active)
same,Potency,[6],1.87 µM (active)
same,IC50 (viability decrease),[8],0.0743 µM (active)
same,Potency,[7],7.43 µM (active)
CCN(c1cc(C#CCN2CCOCC2)cc(C(=O)NCc2c(C)cc(C)[nH]c2=O)c1C)C1CCC(N(C)CCOC)CC1 (configuration not stated),Potency,[3],inactive
CC12CCC3C(C)(C)C(O)CCC3(C)C1Cc1c(oc(C(=O)O)cc1=O)O2 (configuration not stated),Potency,[3],inactive
CCCCC(=O)O[C@]1(C(=O)CO)[C@H](C)C[C@H]2[C@@H]3CCC4=CC(=O)C=C[C@]4(C)[C@@]3(F)[C@@H](O)C[C@@]21C,max response,[1],12.3% (inactive)
same,Potency,[2],inactive
CC(C)C[C@@H]1NC(=O)[C@H](CCCN)NC(=O)[C@H](C(C)C)NC(=O)[C@@H]2CCCN2C(=O)[C@@H](Cc2ccccc2)NC(=O)[C@H](CC(C)C)NC(=O)[C@H](CCCN)NC(=O)[C@H](C(C)C)NC(=O)[C@@H]2CCCN2C(=O)[C@@H](Cc2ccccc2)NC1=O (cyclo(V[Orn]L[dF]PV[Orn]L[dF]P)),Potency,[1],2.24 µM (active)
same,"remaining proliferation (% of control), lower = more inhibition",[4],-1.03%
same,"parasite growth, % of DMSO control",[10],6.95%
same,"parasite growth remaining, % of DMSO control (lower = more inhibition)",[11],5.43%
same,"parasite growth, % of control (lower = inhibition)",[12],6.21%
same,"growth, % of control",[13],4.03%
same,Potency,[2],8.2 µM (active)
C=C1C(=CC=C2CCC[C@@]3(C)[C@@H]2CC[C@H]3[C@H](C)CCCC(C)C)C[C@@H](O)C[C@@H]1O,"parasite growth, % of DMSO control",[10],22.5%
same,"parasite growth remaining, % of DMSO control (lower = more inhibition)",[11],65.2%
same,"parasite growth, % of control (lower = inhibition)",[12],29.8%
same,"growth, % of control",[13],19.8%
same,Potency,[2],inactive
NC(=O)Nc1cc(-c2ccc(CN3CCOCC3)c(F)c2)sc1C(=O)N[C@H]1CCCNC1,Potency,[1],18.7 µM (active)
same,"remaining proliferation (% of control), lower = more inhibition",[4],2.42%
same,Potency,[9],20.9 µM (active)
same,Potency,[5],9.35 µM (active)
same,Potency,[6],16.6 µM (active)
same,IC50 (viability decrease),[8],0.526 µM (active)
same,Potency,[7],0.833 µM (active)
